The structures appear in SMILES notation. A number with no mark means an inactive call. For some of these results: Entries with a potency or affinity are not part of this list. Activity calls are given as the source filed them. Unless noted, the rule behind the calls is not given here.

This passage reports growth inhibition, inhibition and outcome results from PubChem BioAssay.

Assay [1] can be described thus: antimalarial activity against Dd2 strain (AID 2302;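 active = growth inhibition above 50% at the single 2 µM test dose, taken to imply half-maximal potency below 2 µM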;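 note: 0% = DMSO untreated growth and 100% = chloroquine plus artemisinin killed control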). The settings on record: P. falciparum Dd2 in RBCs, LDH growth readout, 72 h; at 2 µM; active compounds read high.
The nature of assay [2]: human hepatoma cell viability loss – ATP luminescence, cytotoxicity control for P. falciparum antimalarial project, primary screen (AID 2303;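 active = inhibition above 50%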;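 note: 0% = DMSO wells and 100% = digitonin-killed cells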). The settings on record: HepG2 viability, 24-48 h, at 10 µM, active compounds read high.
For assay [3], the target named is L-lactate dehydrogenase (Plasmodium falciparum (isolate CDC / Honduras)) (UniProt Q27743). Description: PfLDH activity inhibition – cell lysate, 3D7 strain, counter-screen for P. falciparum growth inhibition project (AID 2304).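 Note: 0% = vehicle and 100% = reference inhibitor.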 The settings on record: P. falciparum 3D7 crude extract, LDH APAD/NBT absorbance; at 2 µM; active compounds read high.
L-lactate dehydrogenase (Plasmodium falciparum (isolate CDC / Honduras)), sequence (Q27743 whole entry, looked up): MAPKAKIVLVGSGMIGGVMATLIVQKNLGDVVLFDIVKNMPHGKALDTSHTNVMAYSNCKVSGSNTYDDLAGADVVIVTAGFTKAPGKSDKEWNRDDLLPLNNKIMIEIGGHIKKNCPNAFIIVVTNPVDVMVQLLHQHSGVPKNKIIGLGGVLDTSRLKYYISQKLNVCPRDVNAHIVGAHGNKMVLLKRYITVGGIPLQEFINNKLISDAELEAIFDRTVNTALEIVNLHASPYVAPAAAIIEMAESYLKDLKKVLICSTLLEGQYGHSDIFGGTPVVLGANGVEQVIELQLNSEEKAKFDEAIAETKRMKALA
Assay [4] is described as follows: inhibition of 3D7 malaria parasite growth – strain 3D7 (AID 2306).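 Note: 0% = DMSO wells and 100% = chloroquine plus artemisinin control wells.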 Particulars: P. falciparum 3D7 erythrocytic growth, LDH absorbance, 72 h; at 2 µM; active compounds read high.
For assay [5], the target named is Calcium-dependent protein kinase 1 (Plasmodium falciparum (isolate 3D7)) (UniProt P62344). Description: PfCDPK1 kinase inhibitors, biochemical, TCAMS library (AID 1159585; cut-off not given, nearly all actives have IC50 up to about 0.98 µM;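 note: inhibitors leave more ATP so luminescence rises with inhibition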). Particulars: recombinant PfCDPK1, Kinase-Glo ATP depletion luminescence. A general note: Kinase-Glo reads ATP consumption through a luciferase reaction.
Calcium-dependent protein kinase 1 (Plasmodium falciparum (isolate 3D7)), sequence (P62344 whole entry, looked up): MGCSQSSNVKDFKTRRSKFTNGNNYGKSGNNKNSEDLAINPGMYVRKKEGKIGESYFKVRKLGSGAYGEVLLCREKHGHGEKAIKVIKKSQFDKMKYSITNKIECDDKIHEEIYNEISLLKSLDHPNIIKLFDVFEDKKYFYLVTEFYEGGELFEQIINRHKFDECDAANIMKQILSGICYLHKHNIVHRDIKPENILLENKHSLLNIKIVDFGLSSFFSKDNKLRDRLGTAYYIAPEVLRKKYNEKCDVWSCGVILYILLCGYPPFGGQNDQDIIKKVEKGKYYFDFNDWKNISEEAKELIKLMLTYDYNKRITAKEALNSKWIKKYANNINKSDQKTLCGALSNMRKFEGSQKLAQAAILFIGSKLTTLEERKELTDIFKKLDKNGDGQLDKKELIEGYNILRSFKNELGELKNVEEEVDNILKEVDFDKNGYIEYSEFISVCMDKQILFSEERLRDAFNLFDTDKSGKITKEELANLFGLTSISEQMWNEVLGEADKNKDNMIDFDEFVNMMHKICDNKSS
Assay [6] deals with Plasmodium falciparum protein kinase 6 (PK6, PF3D7_1337100) (UniProt Q8IDW1). The assay is described as follows: PfPK6 kinase inhibitors, biochemical, TCAMS library (AID 1159586). Particulars: recombinant PfPK6, Kinase-Glo ATP depletion luminescence.
Plasmodium falciparum protein kinase 6 (PK6, PF3D7_1337100), sequence (Q8IDW1 1-305): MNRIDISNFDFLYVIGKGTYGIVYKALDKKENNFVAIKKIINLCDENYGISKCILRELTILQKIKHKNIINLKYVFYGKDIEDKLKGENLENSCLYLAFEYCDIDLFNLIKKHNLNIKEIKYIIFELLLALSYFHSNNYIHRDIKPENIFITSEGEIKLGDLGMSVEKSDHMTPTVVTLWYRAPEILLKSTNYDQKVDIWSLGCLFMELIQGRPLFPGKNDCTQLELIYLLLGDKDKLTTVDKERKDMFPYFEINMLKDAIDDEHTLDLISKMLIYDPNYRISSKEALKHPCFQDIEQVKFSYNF
Assay [7] has as its target Protein kinase 7 (PK7), Plasmodium falciparum 3D7 (PF3D7_0213400) (UniProt Q7YTF7). Description: inhibition of Plasmodium PK7 catalytic activity – biochemical, TCAMS antimalarial set, Kinase-Glo luminescence (AID 1159587). The settings on record: recombinant PfPK7, Kinase-Glo ATP depletion luminescence.
The target of assay [8] is Calcium-dependent protein kinase 4 (Plasmodium falciparum (isolate 3D7)) (UniProt Q8IBS5). The assay is described as follows: PfCDPK4 kinase inhibitors, biochemical, TCAMS library (AID 1159588; cut-off not given, nearly all actives have IC50 up to about 0.91 µM). Particulars: recombinant PfCDPK4, Kinase-Glo ATP depletion luminescence.
Calcium-dependent protein kinase 4 (Plasmodium falciparum (isolate 3D7)), sequence (Q8IBS5 whole entry, looked up): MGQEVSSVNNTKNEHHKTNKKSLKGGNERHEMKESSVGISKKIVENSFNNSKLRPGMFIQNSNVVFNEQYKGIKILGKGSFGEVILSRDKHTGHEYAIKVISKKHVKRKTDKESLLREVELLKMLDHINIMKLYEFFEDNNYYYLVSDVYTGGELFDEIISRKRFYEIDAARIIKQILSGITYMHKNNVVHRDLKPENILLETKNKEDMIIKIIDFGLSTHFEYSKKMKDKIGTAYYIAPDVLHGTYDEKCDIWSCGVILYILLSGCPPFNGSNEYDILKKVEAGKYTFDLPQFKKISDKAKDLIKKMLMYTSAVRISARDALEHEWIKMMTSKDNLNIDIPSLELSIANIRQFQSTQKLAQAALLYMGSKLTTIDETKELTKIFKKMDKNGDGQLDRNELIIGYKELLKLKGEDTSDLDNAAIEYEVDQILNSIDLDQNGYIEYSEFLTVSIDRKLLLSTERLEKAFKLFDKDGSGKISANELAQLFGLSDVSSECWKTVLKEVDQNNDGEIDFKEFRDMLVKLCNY

Protein kinase 7 (PK7), Plasmodium falciparum 3D7 (PF3D7_0213400), sequence (Q7YTF7 1-343): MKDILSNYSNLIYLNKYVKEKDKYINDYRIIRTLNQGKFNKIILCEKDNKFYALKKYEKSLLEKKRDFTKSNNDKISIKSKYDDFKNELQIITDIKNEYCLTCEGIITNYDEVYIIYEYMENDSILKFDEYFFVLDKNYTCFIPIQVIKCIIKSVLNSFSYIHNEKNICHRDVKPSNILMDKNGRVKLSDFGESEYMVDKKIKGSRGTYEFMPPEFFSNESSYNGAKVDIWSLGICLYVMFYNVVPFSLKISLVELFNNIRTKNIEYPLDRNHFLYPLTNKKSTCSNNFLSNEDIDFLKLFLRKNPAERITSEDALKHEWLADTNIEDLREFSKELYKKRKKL

On to `Cc1cccc2[nH]c(C3CCN(CC4CCN(C(=O)/C=C/c5ccc(Cl)c(Cl)c5)CC4)CC3)nc12`, for which the growth inhibition is 79% (active) in assay [1] and 100% (active) in assay [4]. The inhibition in assay [2] is 46%; in assay [3] it was 0%. The result in assay [5], in assay [6], in assay [7] and in assay [8] was inactive.

For `Cn1c(NC(=O)c2ccc(CNC(=O)c3ccc(O)c(-c4ccc(Cl)c(Cl)c4)c3)cc2)nc2ccccc21`, the results for the growth inhibition in assay [1] and in assay [4] were 74% (active) and 94% (active), respectively. The inhibition in assay [2] was 20%; in assay [3] it was -1%. For the same compound, the outcome in assay [5], in assay [6], in assay [7] and in assay [8] was inactive.

With `COc1ccc(Cn2c(Nc3cccc(C(F)(F)F)c3)nc3cc(C(=O)NCCCN(C)C)ccc32)cc1Cl`, the growth inhibition in assay [1] is 3%; in assay [4] it was 90% (active). For the same compound, the inhibition in assay [2] was 15%; in assay [3] it was -7%. Also, the result in assay [5], in assay [6], in assay [7] and in assay [8] was inactive.

As to `Cc1cccc2[nH]c(-c3ccc(-c4cccc(NC(=O)Cc5cnc[nH]5)c4)cc3)nc12`, the growth inhibition in assay [1] is 21%; in assay [4], 98% (active). Besides, the results for the inhibition in assay [2] and in assay [3] were 13% and -4%, respectively. Further, the result in assay [5], in assay [6], in assay [7] and in assay [8] was inactive.

As to `Fc1ccc(-c2nc(NCc3cccc(C(F)(F)F)c3)nn2-c2cccc(C(F)(F)F)c2)cc1C(F)(F)F`, the growth inhibition in assay [1] is 58% (active); in assay [4] it was 90% (active). In addition, the values for the inhibition in assay [2] and in assay [3] were 2% and -5%, respectively. The result in assay [5], in assay [6], in assay [7] and in assay [8] was inactive.

As for `CCOc1ccc(Nc2cc(C)nc(Nc3ccc(OCC)cc3)n2)cc1`, the results for the growth inhibition in assay [1] and in assay [4] were 49% and 101% (active), respectively. The inhibition in assay [2] is 3%; in assay [3] it was 8%. The outcome in assay [5], in assay [6], in assay [7] and in assay [8] was inactive.

On to `COc1ccc2nccc([C@@H](O)CN3CCC(NCc4ccc5c(c4)sc(=O)n5C)CC3)c2c1`, for which the growth inhibition was 72% (active) in assay [1] and 100% (active) in assay [4]. For the same compound, the inhibition in assay [2] was 10%; in assay [3] it was -6%. Further, the outcome in assay [5], in assay [6], in assay [7] and in assay [8] was inactive.

On to `C[C@H]1CN(Cc2cccc(-c3cc(CNC(=O)c4cccc(CN5CCN(CCOc6ccccc6)CC5)c4)ccc3F)c2)CCN1`, for which the values for the growth inhibition in assay [1] and in assay [4] were 88% (active) and 91% (active), respectively. Further, the results for the inhibition in assay [2] and in assay [3] were 59% (active) and 4%, respectively. In addition, the result in assay [5], in assay [6], in assay [7] and in assay [8] was inactive.

With `CCN(CC)CCN(Cc1ccc(-c2ccc(C(F)(F)F)cc2)cc1)C(=O)Cn1c(CCc2cc(F)cc(F)c2F)nc(=O)c2ccccc21`, the growth inhibition was 77% (active) in assay [1] and 101% (active) in assay [4]. Moreover, the inhibition was 36% in assay [2] and 1% in assay [3]. The result in assay [5], in assay [6], in assay [7] and in assay [8] was inactive.

With `Cc1[nH]c(C)c(-c2ccc(C(=O)c3ccc(Cl)cc3)cc2)c(=O)c1Cl`, the growth inhibition in assay [1] is 95% (active); in assay [4], 98% (active). Moreover, the inhibition in assay [2] is -1%; in assay [3], 4%. Further, the result in assay [5], in assay [6], in assay [7] and in assay [8] was inactive.

In the case of `COc1ccccc1N1CCN(C(C(=O)NCc2ccc(C)cc2)c2ccc(C)cc2)CC1` (stereo not given), the growth inhibition in assay [1] was 79% (active); in assay [4], 92% (active). Besides, the results for the inhibition in assay [2] and in assay [3] were 12% and 6%, respectively. Further, the outcome in assay [5], in assay [6], in assay [7] and in assay [8] was inactive.

Take `COc1cccc(C(NC(=O)c2ccccc2)c2ccc3cccnc3c2O)c1` (stereo not given): the growth inhibition in assay [1] is 41%; in assay [4], 89% (active). The results for the inhibition in assay [2] and in assay [3] were 52% (active) and 2%, respectively. The outcome in assay [5], in assay [6], in assay [7] and in assay [8] was inactive.

`CCOc1ccc(-c2nonc2NC(=O)c2ccc(Cl)cc2)cc1OCC`: the figures for the growth inhibition in assay [1] and in assay [4] were 47% and 94% (active), respectively. Further, the inhibition in assay [2] was 28%; in assay [3] it was -2%. The result in assay [5], in assay [6], in assay [7] and in assay [8] was inactive.

As to `Clc1ccc(OCCC2CCN(CCCCCCN3CCCCC3)CC2)cc1Cl`, the growth inhibition is 36% in assay [1] and 97% (active) in assay [4]. Also, the inhibition is 86% (active) in assay [2] and 9% in assay [3]. Besides, the result in assay [5], in assay [6], in assay [7] and in assay [8] was inactive.

As for `CC(C)(C)NS(=O)(=O)c1cc(C(=O)N2CCC(CCN3CCC(O)(c4cccc(C(F)(F)F)c4)CC3)(c3cccc(F)c3)CC2)c(Cl)cc1F`, the growth inhibition in assay [1] was 55% (active); in assay [4] it was 88% (active). Moreover, the results for the inhibition in assay [2] and in assay [3] were 15% and -6%, respectively. The result in assay [5], in assay [6], in assay [7] and in assay [8] was inactive.

In the case of `O=C(Nc1ccc2c(c1)CNCC2)c1ccc(-c2ccc(Cl)cc2)cc1`, the growth inhibition in assay [1] was 28%; in assay [4], 96% (active). Besides, the values for the inhibition in assay [2] and in assay [3] were 52% (active) and 6%, respectively. Moreover, the result in assay [5], in assay [6], in assay [7] and in assay [8] was inactive.

As for `N#Cc1ccc2c(c1)CN(C1CCC(NC(=O)C3=Cc4cc(Cl)ccc4OC3)CC1)CCC2` (stereo not given), the growth inhibition is 8% in assay [1] and 93% (active) in assay [4]. The figures for the inhibition in assay [2] and in assay [3] were -5% and 2%, respectively. Also, the result in assay [5], in assay [6], in assay [7] and in assay [8] was inactive.

With `c1ccc(CCNCc2ccc(-c3ccc(CNCc4ccc5c(c4)OCO5)cc3)nc2)cc1`, the growth inhibition in assay [1] was 67% (active); in assay [4] it was 94% (active). Besides, the inhibition in assay [2] is 24%; in assay [3] it was 5%. Also, the outcome in assay [5], in assay [6], in assay [7] and in assay [8] was inactive.

`CCCCCCCC1=NN2C(=N)C(=Cc3cc(Br)c(OCc4ccc(F)cc4)c(OCC)c3)C(=O)N=C2S1`: the growth inhibition is -6% in assay [1] and 95% (active) in assay [4]. Moreover, the inhibition in assay [2] was 4%; in assay [3] it was 0%. The result in assay [5], in assay [6], in assay [7] and in assay [8] was inactive.

Take `CCOc1ccc2nc(C)cc(NN=Cc3ccccc3[N+](=O)[O-])c2c1`: the values for the growth inhibition in assay [1] and in assay [4] were 99% (active) and 101% (active), respectively. For the same compound, the figures for the inhibition in assay [2] and in assay [3] were 91% (active) and -5%, respectively. For the same compound, the outcome in assay [5], in assay [6], in assay [7] and in assay [8] was inactive.

For orientation: inhibition means the change of the read-out against control, counted positive when it falls.
